Test results: PubChem BioAssay AID2253 (Southern Research Specialized Biocontainment Screening …, 2010)
The campaign covered roughly 2,200 compounds. About 1,300 (59%) were called active. The set was probably picked from earlier hits. The list is a sample of the results. Results with a measured potency or affinity are listed apart. Unmarked numbers belong to inactive results. How the calls were made is not given here.

test: THP-1 cell cytotoxicity, dose response, cytotoxicity control for Salmonella PhoP regulon inhibitors, S. typhimurium screen hits (AID 2253); conditions: THP-1 viability, CellTiter-Glo luminescence, 72 h; series mostly up to 50 µM; viability: at the top concentration

Row | SMILES | viability
1 | CO[C@@]1(NC(=O)C2SC(=C(C(N)=O)C(=O)O)S2)C(=O)N2C(C(=O)O)=C(CSc3nnnn3C)CS[C@@H]21 (stereo partly specified) | 87.5%
2 | CCCn1nnc(NC(=O)c2ccc(Br)o2)n1 | 86%
3 | FC(F)(F)c1cc(C(F)(F)F)c2ccc(Oc3ccccc3)nc2n1 | 101%
4 | Cc1ccc(NS(=O)(=O)c2ccccc2)c2c1CC(C)(C)O2 | 83.2%
5 | O=C1N=c2ccccc2=C1c1[nH]c(=S)[nH]c1O | 105%
6 | Cc1ccc(Nc2nc(N)nc(CC#N)n2)cc1 | 87%
7 | C=CCn1c(SCC(=O)Nc2nnc(CC)s2)nnc1-c1cccnc1 | 95.3%
8 | O=C(COC(=O)c1cn(-c2ccccc2)nc1-c1ccccc1)c1cccc([N+](=O)[O-])c1 | 102%
9 | c1ccc(CSc2snnc2-c2ccccc2)cc1 | 83.8% [at 25 µM]
10 | O=C(c1cn(-c2ccccc2)nc1-c1cccnc1)N1CCCCC1 | 94.1%
11 | [O-]/[N+](=C\c1ccncc1)c1ccccc1 | 99.6%
12 | BrC(=C\c1ccccc1)/C=N/N1CCN(c2ccccn2)CC1 | 91%
13 | COC(=O)c1sc2ccccc2c1-n1cccc1C(=O)C(=O)Nc1ccc(Cl)cc1 | 85.5%
14 | O=C1CCCc2c1cc(C(=O)NCc1ccco1)c(=O)n2-c1ccc(Cl)cc1 | 99.9%
15 | CC(=O)c1cccc(NC(=O)NCc2ccco2)c1 | 83.1%
16 | CCCCN(C)C(=O)c1cn(C)c2ccc(S(=O)(=O)N(C)C)cc2c1=O | 98.4%
17 | CO[C@H]1/C=C/O[C@@]2(C)Oc3c(C)c(O)c4c(O)c(c(C=NN5CCN(C)CC5)c(O)c4c3C2=O)NC(=O)/C(C)=C\C=C\[C@H](C)[C@H](O)[C@@H](C)[C@@H](O)[C@@H](C)[C@H](OC(C)=O)[C@@H]1C | 84.4%
18 | O=Cc1cccn1Cc1ccccc1[N+](=O)[O-] | 111%
19 | COC(=O)C1C(=O)C=C(N2CCOCC2)CC1(C)C (stereo unspecified) | 90.5%
20 | O=c1c2oc3ccccc3c2ncn1Cc1ccc(Cl)cc1 | 104%
21 | CSc1nnc(NC(=O)CCc2ccccc2)s1 | 83.4%
22 | CN1CCCC(OC(=O)CCCC(=O)OC2CCCN(C)C2)C1 (stereo unspecified) | 96.3%
23 | O=C(Oc1ccc[nH]c1=O)c1cc([N+](=O)[O-])cc([N+](=O)[O-])c1 | 99.9%
24 | CC(C)Cc1nc2ccc(N)cc2[nH]1 | 95.7%

Row | SMILES | viability
25 | Cc1ccc2nc(C(F)OC(F)(F)F)[nH]c2c1 (stereo unspecified) | 83.4%
26 | O=C(O)CCC(=O)NCC1OCCc2ccccc21 (stereo unspecified) | 93.2%
27 | CCn1cc(C(=O)O)c(=O)c2cc(OC)ccc21 | 81.6%
28 | O=C(CSc1nc2[nH]ncc2c(=O)[nH]1)N1CCCCC1 | 98.4%
29 | C#CCOc1ccc(Cl)cc1/C=N/O | 92.4%
30 | CC1CCCCN1Cc1cnc(Cl)s1 (stereo unspecified) | 93.5%
31 | O=C(N/N=C/c1ccco1)c1cccc(S(=O)(=O)Nc2ccccc2Cl)c1 | 87.6%
32 | CCN(CC)S(=O)(=O)c1cccc(C(=O)NC(Cc2c[nH]c3ccccc23)c2nnc3n2CCC3)c1 (stereo unspecified) | 88.5%
33 | CC(=O)Oc1ccc(C(=O)[C@H]2[C@H]3C(=O)N(c4ccc5ccccc5c4)C(=O)[C@H]3[C@@H]3C=CC=NN32)cc1 | 90.4%
34 | O=C(CSc1nnc2c(Cl)cc(Cl)cn12)NC1CCS(=O)(=O)C1 (stereo unspecified) | 102%
35 | O=C(CSc1nnc(-c2ccccc2)n1-c1ccc(Cl)cc1)NC1CCS(=O)(=O)C1 (stereo unspecified) | 87.2%
36 | COc1cccc(-c2nnc(SCC(=O)Nc3ccc(OC)c(OC)c3)n2N)c1 | 114%
37 | COc1ccc(-c2ccc3c(N)c(C(=O)c4cccc(OC)c4)sc3n2)cc1 | 101%
38 | COc1ccc(NC(=O)CCNS(=O)(=O)c2ccc3c(c2)CCC(=O)N3)cc1 | 102%
39 | O=c1[nH]c2ccccc2n2c(=S)[nH]nc12 | 108%
40 | CCn1ncc(/C=C/C(=O)NCc2cn(C)nc2C)c1C | 89%
41 | COc1ccc(OC)c(S(=O)(=O)N(C)CC(=O)N2CCc3ccccc3C2)c1 | 93.7%
42 | COc1ccc(C(=O)N2CCN(C(=O)c3ccco3)CC2)cc1OC | 109%
43 | Nc1nc(CSc2nc3ccccc3[nH]2)nc(N2CCOCC2)n1 | 83.1%
44 | Cc1cc(-c2csc(NC(=O)c3ccccc3C(F)(F)F)n2)c(C)n1Cc1ccccc1 | 86.9%
45 | O=C(NC1CCCC1)c1ccc(Cl)s1 | 93.1%
46 | O=C(OCc1nnc(-c2ccccc2)o1)c1ccc(S(=O)(=O)NCc2ccco2)cc1 | 88.5%
47 | COC(=O)c1cccc(NC(=O)CCCOc2ccccc2)c1 | 97.7%
48 | O=C(Cn1nc(Cc2cccnc2)c2ccccc2c1=O)NCc1ccc2c(c1)OCO2 | 89.3%

Row | SMILES | viability
49 | COC(=O)c1ccccc1NC(=O)NCc1ccc2c(c1)OCO2 | 90%
50 | CC(C)(C)c1ccc(C2CC2C(=O)N/N=C\c2cc3ccccc3nc2Cl)cc1 (stereo unspecified) | 95%
51 | CCn1c(SCC(=O)N2CCCCC2)nc(O)cc1=O | 95.8%
52 | CCCc1cc(C(=O)Cc2ccc(C(=O)OCC)o2)c(O)cc1O | 84.2%
53 | O=C(NCc1cccnc1)c1cc2ccccc2oc1=O | 91.9%
54 | CCOC(=O)N1CCN(c2nc(C)c3c(n2)CCCC3=O)CC1 | 93%
55 | CCCCn1c(-c2ccccc2)nc2c(=O)n(C)c(=O)[nH]c21 | 93.3%
56 | CCN(CC)CCNC(=O)c1cn(CC)c2cc(N3CCN(C(=O)c4ccco4)CC3)c(F)cc2c1=O | 99.3%
57 | O=C1C2CCCN2c2ccc(S(=O)(=O)N3CCOCC3)cc2N1Cc1ccccc1F (stereo unspecified) | 87.7%
58 | Cc1ccc(Oc2ccc3c(c2)C(=O)N(c2ccc(S(=O)(=O)Nc4nccs4)cc2)C3=O)cc1 | 92.7%
59 | CCCS(=O)(=O)N1CCCC(C(=O)N2CCN(c3ccccn3)CC2)C1 (stereo unspecified) | 95.6%
60 | N=c1scc(-c2ccccc2)n1/N=C/c1ccco1 | 89.4%
61 | CCCCn1c(O)c(C(CC)=Nc2ccc3c(c2)CCC3)c(=O)[nH]c1=O | 88.6%
62 | Cc1cccc(-n2c(N)cc(=O)[nH]c2=S)c1 | 94.4%
63 | O=C(O)C1CC=CCC1C(=O)NC12CC3CC(CC(C3)C1)C2 (stereo unspecified) | 99.5%
64 | COC(=O)c1cc(C#N)c(Oc2ccccc2OC)nc1C | 90.4%
65 | CN(CCO)Cc1csc2ccc(Br)cc12 | 95.3%
66 | CCn1c(CNC(=O)c2cccc(C)c2)nc2ccccc21 | 98.8% [at 25 µM]
67 | Cc1ccc(C)n1-c1cc([N+](=O)[O-])ccc1-n1ccnc1 | 91.1%
68 | Nc1c(-c2ccccc2)cnn1-c1cccc([N+](=O)[O-])c1 | 98.2% [at 25 µM]
69 | NC(=O)c1c(NC(=O)CN2C(=O)CCC2=O)sc2c1CCCCC2 | 101%
70 | CCOC(=O)c1c(NC(=O)Nc2ccc(C)cc2)sc2c1CCN(C)C2 | 82.3%
71 | CC(C)(C)C1CCc2c(sc(NC(=O)c3cccs3)c2C(=O)N2CCCCC2)C1 (stereo unspecified) | 80.1%
